The results in this text go back to PubChem BioAssay (NCATS).

Assay [1] has as its target Rap guanine nucleotide exchange factor 3 (Homo sapiens) (UniProt O95398). Nature of the assay: Confirmatory qHTS for agonist of cAMP-regulated guanine nucleotide exchange factor 3 (EPAC1) (AID 1645881).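 Further: EPAC1 catalysed release of BODIPY-GDP from Rap1B seen as fluorescence loss; 100% = effect of cAMP agonist control; nearly all actives have a fitted effect of over 75% in size.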
For assay [2], the target named is Rap guanine nucleotide exchange factor 4 (Homo sapiens) (UniProt Q8WZA2). Description: Confirmatory qHTS for agonist of cAMP-regulated guanine nucleotide exchange factor 4 (EPAC2) (AID 1645884).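 Further: nucleotide exchange releases bodipy-GDP from Rap1 and this lowers its fluorescence; on the % scale 0 is the no-effect control and ±100 the full control effect; nearly all actives have a fitted effect of over 65% in size.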
Assay [3] addresses DNA repair nuclease/redox regulator APEX1 (Homo sapiens) (UniProt P27695). Nature of the assay: qHTS Validation Assay for Inhibitors of the Human Apurinic/apyrimidinic Endonuclease 1 (APE1) (AID 1705;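 further: TAMRA fluorescence gain over two minutes as APE1 cuts a quenched THF abasic duplex; series mostly up to about 57 µM; on the % scale 0 is the no-effect control and ±100 the full control effect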). The method, boiled down: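 Endonuclease activity of human APE1 is followed as dequenching when the enzyme incises a tetrahydrofuran abasic site in a short duplex labelled 5'-TAMRA/3'-BHQ-2 (50 nM final), after 15 min enzyme–compound preincubation at room temperature.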
On the technique in general: In qHTS, concentration-response curves come from the screen itself.

A short description of assay [4]: Counterscreen for APE1 Inhibitors: Fluorescent Dye Displacement Validation Assay (AID 1707).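 Further: plate controls were ThO with dsDNA and no compound for no effect and ThO without dsDNA for full effect.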 The gist of the method:
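ThO 250 nM + dsDNA 50 nM (THF abasic site, 5'-TAMRA), Tris-HCl pH7.5/50mM NaCl/2 mM MgCl2/0.01% Tween-20; compounds pin-transferred; ex 480/em 540 nm endpoint. Neutral = no compound; no-DNA ThO wells = negative control.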
(Counterscreens check selectivity or assay interference.)

Assay [5] in a line: qHTS for differential inhibitors of proliferation of Plasmodium falciparum line GB4 (AID 1816).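 Further: parasite growth measured after 72 h incubation.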 Further: potency means the concentration at half of the fitted maximal effect. Particulars: Potency: Plasmodium falciparum GB4 proliferation inhibition.
Assay [6] is described as follows: qHTS for differential inhibitors of proliferation of Plasmodium falciparum line 3D7 (AID 1876). Further: potency means the concentration at half of the fitted maximal effect.
A short description of assay [7]: qHTS for differential inhibitors of proliferation of Plasmodium falciparum line Dd2 (AID 1882).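 Further: series mostly up to about 29 µM; compound exposure of 72 h on infected erythrocytes; plate controls were DMSO vehicle for no effect and 0.29 µM artemisinin for full effect; nearly all actives have a fitted effect of over 65% in size.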 As to conditions: Potency: Plasmodium falciparum Dd2 proliferation inhibition. The gist of the method:
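SYBR Green I DNA fluorescence read-out, ex 485/em 535 nm. Signals were normalized to 0.29 uM artemisinin and DMSO wells, then corrected using vehicle-only plates flanking each stack. Parasite growth ran 72 h in erythrocytes before lysis.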

Assay [8] can be described thus: qHTS for differential inhibitors of proliferation of Plasmodium falciparum line W2 (AID 1883).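 Further: parasites grown with compound for 72 h before lysis and staining.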 Further: potency means the concentration at half of the fitted maximal effect. Particulars: Potency: Plasmodium falciparum W2 proliferation inhibition.
A short description of assay [9]: qHTS for differential inhibitors of proliferation of Plasmodium falciparum line HB3 (AID 1886).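 Further: parasites grown with compound for 72 h before SYBR Green readout.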 Further: potency means the concentration at half of the fitted maximal effect. As to conditions: Potency: Plasmodium falciparum HB3 proliferation inhibition.
Assay [10] concerns the target Ferritin light chain (Equus caballus) (UniProt P02791). Nature of the assay: qHTS Validation Assay for Identification of Novel General Anesthetics (AID 2323). Further: series mostly up to about 77 µM; on the % scale 0 is the no-effect control and ±100 the full control effect. The gist of the method:
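Apoferritin from horse spleen (10 uM) was mixed with 1-aminoanthracene at 50% saturation in PBS, then compounds were added. After 10 min at room temperature, fluorescence was read (ex 380 nm, em 535 nm) and normalized to free-probe and complex controls.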

Assay [11] deals with ATP-dependent DNA helicase Q1 (Homo sapiens) (UniProt P46063). Nature of the assay: qHTS Validation Assay for Inhibitors of RecQ-Like Dna Helicase 1 (RECQ1) (AID 2353).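 Further: plate controls were DMSO vehicle for no effect and enzyme-free control for full effect.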 The gist of the method:
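50 nM RECQ1T1 preincubated 15 min with compound in Tris pH 8.0 buffer with MgCl2, DTT, Tween-20 and 2.5 ug/ml poly(dI-dC); started with 200 nM TAMRA/BHQ-2 forked duplex and 2 mM ATP. Unwinding read as fluorescence (525/598 nm), two reads 2 h apart.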

A short description of assay [12]: Validation screen for small molecules that induce DNA re-replication in MCF 10A normal breast cells (AID 463097). Further: 0% is about no effect; nearly all actives have a fitted effect of over 60% in size. The gist of the method:
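DNA re-replication was detected as a rise in nuclei with elevated Hoechst fluorescence after a 48 hr compound exposure of MCF 10A cells at 37 C.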

Assay [13] in a line: Quantitative high throughput screen for delayed death inhibitors of the malarial parasite plastid, 96 hour incubation (AID 488745). Further: nearly all actives have a fitted effect of over 70% in size. Further: potency means the concentration at half of the fitted maximal effect. The gist of the method: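 Growth of reporter-bearing P. falciparum in red cells is measured after 96 h with compound, covering two erythrocytic cycles. Luminescence from the integrated luciferase serves as the growth signal.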
Assay [14] deals with M-phase phosphoprotein 8 (Homo sapiens) (UniProt Q99549). Description: qHTS Validation Assay for Inhibitors for MPP8 Chromodomain Interactions with Methylated Histone Tails (AID 488949). Further: nearly all actives have a fitted effect of over 55% in size. Further: potency means the concentration at half of the fitted maximal effect. The gist of the method: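 Disruption of the preformed MPP8–trimethyl-H3K9 peptide complex (both 50 nM, 30 min, RT) is measured after 30 min compound exposure, using AlphaScreen proximity beads; aurintricarboxylic acid titration serves as plate control.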

Assay [15] deals with Transient receptor potential cation channel subfamily V member 1 (Homo sapiens) (UniProt Q8NER1). Nature of the assay: HTS Assay for Compounds that Act as Enhancers of the Vanilloid Receptor 1 (AID 488979). Further: 0% is about no effect. The method, boiled down:
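Calcium influx kinetics via Fluo-8 (480/520 nm) in TRPV1-expressing cells, 2000/well cultured overnight at 35.5C. Compound-alone read 3 min (agonist phase), followed by EC20 capsaicin challenge for 2 min (enhancer phase).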

The target in assay [16] is Thyrotropin-releasing hormone receptor (Homo sapiens) (UniProt P34981). Description: qHTS for Small Molecule Agonists and Allosteric Enhancers of Human TRH Receptor: Validation Screen for Agonists (AID 493127;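 active means calcium activation more than 3 SD above the typical response in the agonist read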;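 further: intracellular calcium rise by fluo-8 fluorescence before TRH EC20 addition; 0% is about no effect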). Particulars: TRH receptor agonist cell assay; at 2 µM; stronger effect = higher value. The method, boiled down: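 Gq-coupled calcium mobilization in TRHR cells after compound addition, monitored kinetically with fluo-8 dye on an FDSS reader.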

The target of assay [17] is Galactokinase (Homo sapiens) (UniProt P51570). Nature of the assay: qHTS Validation Assay for Inhibitors of Human Galactokinase (GALK) (AID 493189). Further: 0% is about no effect. The method, boiled down: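 Compounds were pin-transferred into ATP buffer, then GALK-galactose mix was added (final 5 nM enzyme, 100 uM galactose, 35 uM ATP). After 1 h at room temperature, remaining ATP was measured luminescently.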

The target of assay [18] is Voltage-gated inwardly rectifying potassium channel KCNH2 (Homo sapiens) (UniProt Q12809). Nature of the assay: qHTS Assay for Small Molecule Inhibitors of the Human hERG Channel Activity (AID 588834).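 Further: top concentration of the series differs between compounds; on the % scale 0 is the no-effect control and ±100 the full control effect; lower thallium flux fluorescence means stronger hERG block; nearly all actives have a fitted effect of over 50% in size.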 The gist of the method:
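Measured: FluxOR fluorescence after thallium stimulation in U2OS cells transduced with hERG by baculovirus. Compounds pre-incubated around 10 min; medium Opti-MEM with 2% FCS. AC50 from Hill equation.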

For assay [19], the target named is Thyrotropin receptor (Homo sapiens) (UniProt P16473). Description: qHTS Assay for Antagonists of the Thyroid Stimulating Hormone Receptor (AID 488980). Further: series mostly up to about 58 µM; 0% is about no effect. The gist of the method:
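Cells expressing human TSHR (HEK293) are dispensed in HBSS/HEPES containing 70 uM RO 20-1724, compound is added, then TSH at EC80 (4 nM final). Antibody in lysis buffer follows, 30 minutes at room temperature before HTRF detection.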

Assay [20] deals with Cytochrome P450 2D6 (Homo sapiens) (UniProt P10635). Nature of the assay: qHTS Assay for Inhibitors and Substrates of Cytochrome P450 2D6 (AID 891). Further: nearly all actives have a fitted effect of over 60% in size. Further: potency means the concentration at half of the fitted maximal effect. The gist of the method:
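Human CYP2D6 (5 nM) with 30 uM Luciferin-ME EGE (at Km) in 100 mM KPO4, compound preincubated 10 min, then NADPH regeneration system for 60 min at room temperature. Luciferin read by luminescence; normalized to 1.43 uM quinidine.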

Unmarked numbers belong to inactive results. Records with an inconclusive call do not appear. Active and inactive are the calls of the source. Unless noted, the call rests on the fitted dose curve; in most records, active means well fitted curve in the direction sought with a large enough effect; inconclusive means small, poorly fitted or top-dose-only effect, or another doubt; inactive means no such curve, though single readings can be large; an effect the other way counts as inactive or inconclusive.

Chain of Voltage-gated inwardly rectifying potassium channel KCNH2 (Homo sapiens) (Q12809 whole entry, looked up): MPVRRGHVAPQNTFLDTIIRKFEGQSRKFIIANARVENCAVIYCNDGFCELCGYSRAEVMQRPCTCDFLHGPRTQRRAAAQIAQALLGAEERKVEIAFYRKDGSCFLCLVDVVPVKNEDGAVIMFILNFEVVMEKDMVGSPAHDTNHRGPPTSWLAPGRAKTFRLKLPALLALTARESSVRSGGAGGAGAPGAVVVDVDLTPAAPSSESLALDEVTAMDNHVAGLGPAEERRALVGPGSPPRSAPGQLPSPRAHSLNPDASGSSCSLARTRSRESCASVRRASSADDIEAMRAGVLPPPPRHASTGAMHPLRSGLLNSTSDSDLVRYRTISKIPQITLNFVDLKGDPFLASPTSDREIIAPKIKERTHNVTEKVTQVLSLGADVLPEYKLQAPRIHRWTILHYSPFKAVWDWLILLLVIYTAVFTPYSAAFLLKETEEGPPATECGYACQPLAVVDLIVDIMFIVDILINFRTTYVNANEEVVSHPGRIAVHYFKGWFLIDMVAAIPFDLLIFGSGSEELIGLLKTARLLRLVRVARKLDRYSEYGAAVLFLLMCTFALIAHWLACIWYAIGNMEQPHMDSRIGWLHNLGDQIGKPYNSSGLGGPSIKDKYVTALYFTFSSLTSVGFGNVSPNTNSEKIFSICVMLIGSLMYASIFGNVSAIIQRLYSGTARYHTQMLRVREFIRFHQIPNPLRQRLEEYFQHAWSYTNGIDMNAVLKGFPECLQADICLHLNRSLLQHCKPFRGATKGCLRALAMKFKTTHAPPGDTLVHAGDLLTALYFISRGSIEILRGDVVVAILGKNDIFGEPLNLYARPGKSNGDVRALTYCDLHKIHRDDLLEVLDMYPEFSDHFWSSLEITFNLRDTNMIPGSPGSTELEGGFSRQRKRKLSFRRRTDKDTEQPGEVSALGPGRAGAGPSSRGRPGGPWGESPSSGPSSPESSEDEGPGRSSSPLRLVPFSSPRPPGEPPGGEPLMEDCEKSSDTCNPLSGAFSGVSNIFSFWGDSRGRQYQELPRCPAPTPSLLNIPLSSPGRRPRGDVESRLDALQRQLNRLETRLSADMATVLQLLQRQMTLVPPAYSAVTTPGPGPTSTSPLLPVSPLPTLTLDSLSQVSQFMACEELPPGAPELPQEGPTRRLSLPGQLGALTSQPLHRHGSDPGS
Chain of Ferritin light chain (Equus caballus) (P02791 2-175 limits assumed): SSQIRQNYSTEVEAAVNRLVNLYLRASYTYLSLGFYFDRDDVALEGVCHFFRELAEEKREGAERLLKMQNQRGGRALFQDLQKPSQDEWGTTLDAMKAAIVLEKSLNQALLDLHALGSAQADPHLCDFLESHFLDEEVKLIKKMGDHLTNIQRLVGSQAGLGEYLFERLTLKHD
Chain of ATP-dependent DNA helicase Q1 (Homo sapiens) (P46063 whole entry, looked up): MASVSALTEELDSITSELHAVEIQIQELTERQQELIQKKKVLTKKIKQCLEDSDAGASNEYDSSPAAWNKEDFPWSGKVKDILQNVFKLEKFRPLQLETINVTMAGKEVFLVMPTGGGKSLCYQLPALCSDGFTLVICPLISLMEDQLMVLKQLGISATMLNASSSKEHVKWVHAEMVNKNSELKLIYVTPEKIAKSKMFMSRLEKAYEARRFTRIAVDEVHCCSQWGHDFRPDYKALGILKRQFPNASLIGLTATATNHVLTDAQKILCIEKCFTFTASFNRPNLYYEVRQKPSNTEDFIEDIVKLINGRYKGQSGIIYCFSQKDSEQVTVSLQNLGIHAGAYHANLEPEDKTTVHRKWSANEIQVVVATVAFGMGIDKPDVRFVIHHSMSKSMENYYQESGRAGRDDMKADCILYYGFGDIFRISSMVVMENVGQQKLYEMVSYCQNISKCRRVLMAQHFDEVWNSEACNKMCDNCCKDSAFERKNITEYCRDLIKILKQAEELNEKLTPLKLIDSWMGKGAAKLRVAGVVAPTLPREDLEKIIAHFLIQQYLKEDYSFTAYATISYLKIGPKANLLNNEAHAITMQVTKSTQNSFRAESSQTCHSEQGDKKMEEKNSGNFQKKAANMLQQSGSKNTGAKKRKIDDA
Chain of Thyrotropin receptor (Homo sapiens) (P16473 whole entry, looked up): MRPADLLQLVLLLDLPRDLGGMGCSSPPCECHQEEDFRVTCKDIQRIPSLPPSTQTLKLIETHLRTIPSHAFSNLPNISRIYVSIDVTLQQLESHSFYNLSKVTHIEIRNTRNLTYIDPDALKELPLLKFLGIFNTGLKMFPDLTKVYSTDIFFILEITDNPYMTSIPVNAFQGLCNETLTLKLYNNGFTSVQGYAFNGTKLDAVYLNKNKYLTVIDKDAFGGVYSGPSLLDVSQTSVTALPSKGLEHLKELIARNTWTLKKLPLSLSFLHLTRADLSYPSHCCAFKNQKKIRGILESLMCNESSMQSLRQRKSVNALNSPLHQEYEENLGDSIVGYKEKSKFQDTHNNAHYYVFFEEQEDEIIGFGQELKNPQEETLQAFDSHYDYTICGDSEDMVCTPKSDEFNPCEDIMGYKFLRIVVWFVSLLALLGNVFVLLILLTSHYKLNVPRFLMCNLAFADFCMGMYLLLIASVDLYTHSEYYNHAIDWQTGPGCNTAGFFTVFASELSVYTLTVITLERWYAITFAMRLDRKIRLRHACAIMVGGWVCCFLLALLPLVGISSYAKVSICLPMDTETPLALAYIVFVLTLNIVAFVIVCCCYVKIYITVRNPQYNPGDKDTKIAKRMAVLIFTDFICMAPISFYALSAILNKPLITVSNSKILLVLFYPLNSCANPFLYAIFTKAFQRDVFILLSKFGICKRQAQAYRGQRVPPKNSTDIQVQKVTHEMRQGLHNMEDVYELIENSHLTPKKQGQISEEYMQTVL
Chain of Transient receptor potential cation channel subfamily V member 1 (Homo sapiens) (Q8NER1 whole entry, looked up): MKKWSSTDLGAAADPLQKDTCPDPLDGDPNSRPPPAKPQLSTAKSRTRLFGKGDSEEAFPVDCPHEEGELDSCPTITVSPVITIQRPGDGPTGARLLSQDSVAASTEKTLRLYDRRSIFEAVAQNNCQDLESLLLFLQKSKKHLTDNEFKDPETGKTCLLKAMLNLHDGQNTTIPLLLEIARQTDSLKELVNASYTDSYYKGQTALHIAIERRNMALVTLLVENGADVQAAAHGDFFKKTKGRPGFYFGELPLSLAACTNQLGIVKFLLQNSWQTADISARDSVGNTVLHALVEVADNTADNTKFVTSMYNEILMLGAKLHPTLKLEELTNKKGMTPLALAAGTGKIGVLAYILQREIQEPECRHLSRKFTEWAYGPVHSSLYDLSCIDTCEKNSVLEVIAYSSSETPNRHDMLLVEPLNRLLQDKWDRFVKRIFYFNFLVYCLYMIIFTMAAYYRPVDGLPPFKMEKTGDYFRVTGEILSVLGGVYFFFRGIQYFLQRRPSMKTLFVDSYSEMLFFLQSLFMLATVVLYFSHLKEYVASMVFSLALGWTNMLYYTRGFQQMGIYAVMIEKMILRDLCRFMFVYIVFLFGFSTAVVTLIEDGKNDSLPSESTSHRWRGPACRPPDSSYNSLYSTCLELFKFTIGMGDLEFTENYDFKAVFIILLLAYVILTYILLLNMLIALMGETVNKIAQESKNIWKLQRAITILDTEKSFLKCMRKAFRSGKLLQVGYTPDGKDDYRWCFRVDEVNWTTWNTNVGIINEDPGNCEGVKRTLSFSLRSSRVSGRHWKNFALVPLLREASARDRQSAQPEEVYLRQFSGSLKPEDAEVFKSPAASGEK
Chain of DNA repair nuclease/redox regulator APEX1 (Homo sapiens) (P27695 whole entry, looked up): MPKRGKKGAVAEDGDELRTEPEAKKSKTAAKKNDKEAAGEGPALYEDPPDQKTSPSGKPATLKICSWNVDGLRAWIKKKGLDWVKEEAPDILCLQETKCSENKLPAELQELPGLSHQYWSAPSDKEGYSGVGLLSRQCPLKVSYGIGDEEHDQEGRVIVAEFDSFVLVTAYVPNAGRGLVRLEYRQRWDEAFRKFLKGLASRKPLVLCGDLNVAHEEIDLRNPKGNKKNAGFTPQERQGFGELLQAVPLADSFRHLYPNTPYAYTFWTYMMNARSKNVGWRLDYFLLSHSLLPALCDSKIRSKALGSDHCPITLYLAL
Chain of Rap guanine nucleotide exchange factor 3 (Homo sapiens) (O95398 whole entry, looked up): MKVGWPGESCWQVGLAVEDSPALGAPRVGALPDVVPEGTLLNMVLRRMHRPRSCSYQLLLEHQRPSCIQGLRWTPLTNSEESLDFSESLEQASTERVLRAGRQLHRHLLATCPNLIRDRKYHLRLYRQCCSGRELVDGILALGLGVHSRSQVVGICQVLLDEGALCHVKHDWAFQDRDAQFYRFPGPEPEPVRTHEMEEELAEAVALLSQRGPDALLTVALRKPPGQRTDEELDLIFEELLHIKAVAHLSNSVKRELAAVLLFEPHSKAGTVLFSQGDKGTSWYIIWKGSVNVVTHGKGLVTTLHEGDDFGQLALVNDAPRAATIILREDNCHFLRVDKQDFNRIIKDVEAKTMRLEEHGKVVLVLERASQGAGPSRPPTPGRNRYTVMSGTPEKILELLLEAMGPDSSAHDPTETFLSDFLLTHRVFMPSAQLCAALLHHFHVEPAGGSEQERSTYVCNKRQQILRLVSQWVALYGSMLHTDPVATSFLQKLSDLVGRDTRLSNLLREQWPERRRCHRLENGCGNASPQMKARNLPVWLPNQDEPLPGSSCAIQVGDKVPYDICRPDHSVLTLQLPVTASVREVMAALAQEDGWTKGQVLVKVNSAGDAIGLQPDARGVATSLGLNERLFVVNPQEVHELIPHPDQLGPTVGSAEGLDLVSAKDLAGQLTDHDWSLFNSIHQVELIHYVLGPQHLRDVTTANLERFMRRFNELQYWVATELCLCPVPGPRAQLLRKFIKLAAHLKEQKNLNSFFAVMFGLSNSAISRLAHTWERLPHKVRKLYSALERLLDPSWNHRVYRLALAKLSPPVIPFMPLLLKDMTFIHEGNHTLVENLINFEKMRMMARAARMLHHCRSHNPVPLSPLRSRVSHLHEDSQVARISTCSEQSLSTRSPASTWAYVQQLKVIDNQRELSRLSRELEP

Turning to `Cc1cccc2c3c(ccc12)C1=C(C(=O)C3=O)C(C)CO1` (centres undefined), the Potency entry in assay [1] and in assay [2] was “inactive” throughout.

Regarding `CN(C)CCCO[C@H]1C([C@H](O)CO)O[C@@H]2OC(C)(C)O[C@@H]21` (some centres undefined), the compound was classed as inactive in assay [3], in assay [4], in assay [10], in [11], in assay [12] and in [15]. The result in assay [17] was inactive. Also, the Potency result in assay [5], in assay [6], in [7], in [8], in assay [9] and in assay [13] was “inactive” each time. Moreover, the Potency result in assay [14] and in assay [18] was “inactive” in each case. For the same compound, the activation in assay [16] was 0.75%.

Turning to `CNC(=O)[C@H]1O[C@@H](n2cnc3c(N)ncnc32)[C@H](O)[C@H]1O`, the compound was classed as inactive in assay [3], in assay [4], in assay [10], in [11], in assay [12] and in assay [15]. For the same compound, the result in [19] and in [17] was inactive. The Potency result in [5], in assay [6], in [7], in [8], in [9] and in assay [13] was “inactive” each time. Further, the Potency entry in assay [14] and in [18] was “inactive” in each case. The activation in [16] is -0.0625%.

Take `COc1ccccc1CNc1ncncc1-c1ccccc1OC`: the Potency result in assay [1] and in [2] was “inactive” each time.

Turning to `Nc1ncnc2c1ncn2[C@@H]1O[C@H](COP(=O)(O)OP(=O)(O)OP(=O)(O)OP(=O)(O)OC[C@@H]2O[C@H](n3cnc4c(N)ncnc43)[C@@H](O)[C@@H]2O)[C@H](O)[C@H]1O`, the call in assay [3], in [4], in [10], in assay [11], in assay [12] and in assay [15] was inactive. The outcome in assay [19] was inactive. For the same compound, the Potency result in assay [7], in [13], in [14] and in assay [18] was “inactive” in each case. The activation in [16] is 13.9%.

For `CC#C[C@]1(O)CC[C@H]2C3CCC4=CC(=O)CCC4=C3[C@@H](c3ccc(N(C)C)cc3)C[C@@]21C` (some centres undefined), the call in [3], in assay [4], in assay [11], in assay [15], in [19] and in [17] was inactive. Besides, the Potency in [5] was 11.2 µM (active); in assay [6] it was 10 µM (active); in assay [8], 5.01 µM (active); in assay [9], 12.6 µM (active); in [13], 11.7 µM (active); in [14], 15.8 µM (active). The activation in [16] is 28.5%.

As to `O=C1C=CC2=C3c4cc(O)c(O)cc4CC3(O)COC2=C1O` (centres undefined), the Potency result in assay [1] and in [2] was “inactive” throughout.

On to `COC(=O)CC1C2(C)CC34OC5(C)O[C@@]6(C7/C(=C(/OC)C(C)C)C(=O)OC(c8ccoc8)[C@@]7(C)C(OC(=O)C(C)C)C(OC)[C@]6(O5)[C@@]13C)C(OC)[C@]4(OC)C2OC(C)=O` (some centres undefined), for which the Potency result in assay [1] and in assay [2] was “inactive” each time.

With `CCC(=O)OC1CCC2C3CCc4cc(O)ccc4C3CC[C@]12C` (some centres undefined), the Potency result in assay [1] and in assay [2] was “inactive” in each case.

As to `CN(C)Cc1ccccc1-c1cc(NCc2cccs2)ncn1`, the Potency in [20] was 2 µM (active).

On to `COc1cccc(-c2ccc3ncnc(NCCc4c[nH]c5ccc(OC)cc45)c3c2)c1`, for which, in assay [20], the Potency was 2.51 µM (active).

As to `COc1ccccc1-c1nccc(NCc2ccccc2)n1`, the Potency in [20] is 3.98 µM (active).

For the compound `CN1CCN(c2ncc3nc(-c4cccc(C#N)c4)c(=O)n(C[C@H]4CCCO4)c3n2)CC1`, in assay [20], the Potency result is “inactive”.

As for `COc1ccccc1CNc1ncnc2ccc(-c3ccoc3)cc12`, in [20], the Potency is 3.16 µM (active).

For `CC1=CC(=O)CC(C)(C)C1(O)/C=C/C(C)=C\C(=O)O` (centres undefined), the Potency entry in assay [18] was “inactive”.
